Source: PubChem (several laboratories)
aDG glyco act – increases alpha dystroglycan glycosylation | Pro5-aDG cells, alpha-DG glycosylation AlphaScreen (IIH6); 0% Pro5, 100% B10-LARGE cell signal | activation, % at 10 µM | actives 0.22% (n = 360,000) | AID 624168;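 active means activation of at least 8% versus controls, or a plate z-score of at least 8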;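 further: Pro5 are CHO cells carrying HIG-tagged alpha-DG that lacks glycosylation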
FAS TE block – blocks the thioesterase domain of human fatty acid synthase. P49327. recombinant FAS-TE, OMFH fluorogenic substrate, fluorescence endpoint. inhibition, % at 15 µM. actives 0.67% (n = 360,000);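 active means compounds whose normalised, plate-corrected inhibition of enzyme fluorescence in the single-dose primary screen is 50% or more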;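 further: 0% = DMSO with enzyme and 100% = substrate without enzyme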
CR mimetic SO – caloric restriction mimetics inhibiting age-related superoxide in yeast | S. cerevisiae aged cells, superoxide DHE fluorescence; stronger effect = lower value | superoxide response (% of plate mean), % at 10 µM | actives 0.18% (n = 330,000) | AID 2690;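 active means superoxide response under a set limit, about three screen SD below normal, cut at about 65% in these data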;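 further: yeast aged for seven days with compound at 30 °C before DHE staining; 100% = average MFI of all compound-treated wells on the plate with controls excluded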
MPTP inh – permeability transition pore inhibition; inhibition, % at 10 µM; actives 1.4% (n = 360,000); isolated mouse mitochondria, Ca2+ swelling absorbance, 30 min;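 active means inhibition of 50% or more, scaled per plate between neutral and stimulator controls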;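 further: 0% = DMSO wells given calcium and 100% = 1 mM EGTA wells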
Cardio protect – modulators protecting cardiomyocytes from myocardial damage; H9c2 cardiomyocytes, H2O2 injury protection, ATPLite, 2 h; protection from H2O2 cell death, % at 20 µM; actives 0.63% (n = 360,000); AID 588492;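 active means compounds giving at least 50% protection of heart cells from peroxide-induced death in the single-dose screen, raw or plate-pattern-corrected value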;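 further: 0% = DMSO wells with peroxide and 100% = DMSO wells without peroxide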
Mot1-301 SUMO – inhibitors of SUMOylation pathway: yeast Mot1-301 growth rescue; growth rescue, % at 18.8 µM; actives 1% (n = 320,000); AID 2716; S. cerevisiae Mot1-301 growth rescue, ATP luminescence, 38.5C; percent above DMSO median, 100 means doubled;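 active means every valid replicate shows activation above 250% relative to neutral control wells; inactive means the rest, any valid replicate at or below 250%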;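 further: OY570 slx delta 5 strain wells were the positive control but not used for scaling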
* hit, by the source's call; . = not tested or not shown; + = active, no number. This is a sample that favours compounds with a hit; in the whole collection about 3.8% have one here.

SMILES	aDG glyco act	FAS TE block	CR mimetic SO	MPTP inh	Cardio protect	Mot1-301 SUMO
COc1ccccc1N(C)S(=O)(=O)c1ccc(C)c(C(=O)Nc2nccs2)c1	0	2	101	-1	3	13
Brc1cc(Br)c2nc(-c3cccs3)ccc2c1	0	20	101	12	-4	-11
CCOC(=O)C1CCN(CC(C)(C)NS(=O)(=O)c2ccc(Cl)cc2)CC1	0	2	99	0	-5	338*
CC(=NCc1ccco1)c1c(C)[nH]n(-c2nc3ccccc3s2)c1=O	0	-7	117	1	-11	353*
COc1ccc(-n2c(O)c(/C=N/Nc3nc(C)cc(C)n3)c3ccccc3c2=O)cc1OC	0	3	98	1	62*	-20
COc1ccc(S(=O)(=O)N2CC(O)CC2C(=O)OCc2nc3sc(C)c(C)c3c(=O)[nH]2)cc1 (configuration not stated)	0	-12	96	-2	79*	-13
O=C(CSc1nc2ccc(Cl)cc2[nH]1)NCCc1ccccc1	0	8	97	-17	-5	8
CCCCc1ccc(NC(=O)CSc2nc(=O)n(CCCN3CCOCC3)c3c2CCC3)cc1	0	5	103	1	2	536*
CCOc1cc(N2CCOCC2)c(OCC)cc1NC(=O)c1ccc(OCc2c(C)noc2C)c(OC)c1	0	3	111	1	63*	4
COC(=O)c1cc(S(=O)(=O)N2CCN(c3cccc(Cl)c3)CC2)c[nH]1	0	0	107	0	-15	-8
COc1ccc(NS(=O)(=O)c2c(C)[nH]c(=O)[nH]c2=O)cc1OC	0	-4	97	2	-5	-16
COc1cc(-c2cc(NC(C)=O)c3ncc(-c4ccc(F)cc4)n3c2)cc(OC)c1OC	0	10	.	0	54*	.
Cc1cccc(NC(=O)c2ncn3c2C(=O)N[C@@H](C)C3)c1	0	-7	.	1	6	.
COc1ccc(OC)c(N(CC(=O)Nc2cccnc2)S(=O)(=O)c2ccc(OC)c(OC)c2)c1	0	-3	117	0	50*	10
Fc1ccccc1-c1nnc2ccc3ccccc3n12	0	-4	98	4	-5	17
COc1cc(/C=C(\NC(=O)c2ccccc2)C(=O)N2CC3CC(C2)c2cccc(=O)n2C3)cc(OC)c1OC (configuration not stated)	1	-4	75	-1	4	+
CC(N=Cc1cccc(O)c1O)c1ccccc1 (configuration not stated)	0	-4	92	23	59*	-11
O=C(Cc1ccccc1)NCC(=O)N1CCC1	0	-5	100	0	2	-1
CC(C)Cc1nnc(NC(=O)c2ccc(N3CCCC3=O)cc2)s1	0	-7	110	-2	5	285*
CCOc1ccc(NC(=O)CCN2C(=S)NC(C)(C)CC2C)cc1 (configuration not stated)	0	-6	100	-2	8	6
c1ccc(CN2C3=NCCN3c3ccccc32)cc1	0	-11	90	0	5	-2
COc1ccccc1NC(=O)CN1C(=O)COc2ccc(S(=O)(=O)N3CCC(C)CC3)cc21	0	16	125	3	0	-6
CC1CN(C(=O)COC(=O)c2cc([N+](=O)[O-])ccc2Cl)CC(C)O1 (configuration not stated)	0	26	103	-5	4	1
Cc1ccc(NS(=O)(=O)c2ccc(C(=O)N3CCN(c4ccccn4)CC3)cc2)cc1	6.3*	-5	93	19	-28	34
O=S(=O)(c1ccc(Cl)cc1)N1CCN=C1SCc1cccnc1	0	3	124	1	-7	8
SMILES	aDG glyco act	FAS TE block	CR mimetic SO	MPTP inh	Cardio protect	Mot1-301 SUMO
COc1ccc(CCn2c(=N)c(C(=O)NCCN3CCOCC3)cc3c(=O)n4cccc(C)c4nc32)cc1OC	0	-6	104	-1	61*	4
O=S(=O)(NC1CCCCC1)c1ccc(-c2csnn2)s1	0	6	111	-1	-8	297*
COc1ccccc1NS(=O)(=O)c1cccc(C(=O)N/N=C/c2c(CO)cnc(C)c2O)c1	0	13	89	0	52*	13
CCN(CC)S(=O)(=O)c1ccc(C2=NOC3(C2)N(C)c2ccccc2C3(C)C)cc1 (configuration not stated)	1	50	95	10	-4	-12
COc1ccc(-c2csc(C(C)(O)c3ccc(F)c(F)c3)n2)cc1 (configuration not stated)	0	34	.	3	-15	.
O=C(CSC1=NC(=O)C(Cc2ccccc2)C(=O)N1)Nc1ncc(Br)cc1Br (configuration not stated)	0	-4	104	-1	-2	327*
Cc1ccc(NS(=O)(=O)c2ccc(C(=O)NNC(=O)c3ccccc3O)cc2)cc1	0	14	85	0	64*	-6
CCCCc1nnc(NC(=O)c2ccc(N3CCCC3=O)cc2)s1	0	-6	104	0	-2	1
O=C(O)c1cc(-c2ccc(/C=N/Nc3ccc(Cl)cc3)o2)ccc1Cl	0	46	111	2	-6	304*
COc1cccc(/C=N/Nc2nc3ccccc3n3cnnc23)c1	0	-10	94	1	57*	-8
CC(=O)N[C@@H](C)C(=O)N1CCN(S(=O)(=O)c2ccc(Cl)cc2)CC1	0	-3	87	0	2	1
CCn1nc(C(=O)OCC(=O)c2c[nH]c3ccccc23)c2ccccc2c1=O	2	0	104	6	58*	.
O=C(COC(=O)/C=C/c1cccc(Br)c1)Nc1ccc(Cl)cn1	0	-1	.	1	-3	.
CCCCN1C(=O)/C(=C/C=C2\Oc3ccccc3N2CC)SC1=S	0	-136	.	3	-9	.
COc1ccc2[nH]c(=O)c(CN(c3ccccc3OC)S(=O)(=O)c3ccccc3)cc2c1	0	16	103	-2	68*	6
CCCCn1c(N)c(N(C(=O)CSc2nncn2-c2ccccc2)C2CCCC2)c(=O)[nH]c1=O	0	-6	.	0	6	.
Cc1ccc(CNC(=O)c2ccc3c(=O)c(O)c(-c4ccc(C)cc4)[nH]c3c2)cc1	3	-15	114	9	59*	-16
COc1cccc(CNCc2cc(OC)cc(OC)c2)c1	0	-3	106	0	-3	-3
Cc1c(C(=O)Nc2ccc3nc(N4CCOCC4)sc3c2)oc2ccccc12	0	31	115	1	58*	12
COc1cc(CN2C[C@@H](CO)O[C@@H](n3cnc4c(Nc5ccccc5)ncnc43)C2)cc(OC)c1OC	0	-14	.	0	79*	.
Cc1cccc(C(=O)Oc2cccc3c(O)cccc23)c1	0	12	102	0	-8	-1
CCC1(c2ccc(F)cc2)NC(=O)N(CC(=O)NCc2ccc(C)cc2)C1=O (configuration not stated)	0	0	113	0	-2	9
CCCCC[C@@H]1C=C(C(=O)O)[C@H](c2ccc(CC)cc2)N1S(=O)(=O)c1ccc(C)cc1	0	6	100	2	-7	354*
